Laboratory results taken from PubChem BioAssay AID463212 (Sanford-Burnham Center for Chemical Genomics, 2010).
About 4,400 (1.3%) of roughly 330,000 compounds were called active. This is one part of a sample in which actives are shown more often than they occur. A number with no mark means an inactive call.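 The calls were made as follows: active = growth inhibition of the mutant yeast at or above 50%; inactive = the rest.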

Test: growth inhibitors of tim23-1 mutant yeast, primary screen, luminescence, uHTS (AID 463212);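 also: temperature-sensitive mutant grown at 25 °C; plate controls were DMSO-treated mutant yeast for no effect and medium wells lacking yeast for full effect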
Details: S. cerevisiae tim23-1 growth, BacTiter-Glo luminescence, 24 h; at 20 µM; active compounds read high

Row | Compound | inhibition
1 | COc1ccc(/C(N)=N/OC(=O)Cc2ccccc2)cc1 | 21.8%
2 | CCCCC1(C(=O)OCC)NC(c2ccc(O)cc2)C2C(=O)N(c3ccccc3)C(=O)C21 (centres undefined) | 1.2%
3 | O=C(CN1C(=O)C2C3C=CC(C3)C2C1=O)NCC1COc2ccccc2O1 (centres undefined) | 18.2%
4 | CCNC(=O)NC(=O)C(C)OC(=O)c1cc(S(=O)(=O)N2CCCCCC2)ccc1OC (centres undefined) | 19.4%
5 | Cc1ccc(-c2nn(C(C)(C)C)c3ncnc(N)c23)cc1 | 57.5% (active)
6 | Cc1ccc(NS(=O)(=O)c2ccc3c(c2)oc(=O)n3C)c(C)c1 | 21.8%
7 | COCCNc1ccc(-c2n[nH]c(=O)c3ccccc23)cc1[N+](=O)[O-] | 1.96%
8 | Cc1ccc2nc(Nc3ccccc3O)nc(-c3ccccc3)c2c1 | 24.4%
9 | COc1ccccc1-c1n[nH]c2c1[C@H](C)CC[C@H]2C(C)C | 53% (active)
10 | CCOc1cc(NC(=O)Nc2ccccc2)c(OCC)cc1NC(=O)CC | 7.41%
11 | Oc1ccccc1-c1cc(-c2ccc(Cl)cc2)n[nH]1 | 56.4% (active)
12 | COc1ccc(Oc2coc3cc(OC(=O)c4cncc(Br)c4)ccc3c2=O)cc1 | -12.3%
13 | O=C(CN(C(=O)c1csnn1)c1ccc(Br)cc1)NC1CCCC1 | 6.83%
14 | COc1ccc(OC)c(S(=O)(=O)n2c([N+](=O)[O-])cnc2C)c1 | 12.9%
15 | O=C(Cc1ccccc1)NCC1OCCc2ccccc21 (centres undefined) | 4.02%
16 | C[C@@H]1C(c2ccc(F)cc2)=NN(c2ccc(Br)cc2)[C@H]1C(=O)N1CCOC1=O | 61.2% (active)
17 | Cc1cc(C(=O)COC(=O)C2CC2)c(C)n1-c1ccc(F)cc1 | 35.7%
18 | CC(C)(COC(=O)Nc1ccccc1)COC(=O)Nc1ccccc1 | 29.8%
19 | CC1=NN(C(=O)c2ccc(Br)cc2)C(O)(c2ccccc2)C1 (centres undefined) | 29.5%
20 | COc1ccc(/C(N)=N/OC(=O)CCCc2ccccc2)cc1 | 71.1% (active)
21 | COc1cccc(N(CC(=O)NC2CCCCCC2)S(=O)(=O)c2ccccc2)c1 | 11.3%
22 | Cc1cc(C)cc(NC(=O)N2CCCCCCC2)c1 | 27.5%

Row | Compound | inhibition
23 | COC(=O)c1c(NC(=O)c2ccc(S(=O)(=O)N3CCOCC3)cc2)sc2c1CCN(C(C)C)C2 | 8.38%
24 | O=C(N/N=C/C=C/c1ccco1)c1cccs1 | 59.4% (active)
25 | CC(Oc1cccc(NC(=O)c2cccs2)c1)C(=O)c1ccccc1 (centres undefined) | 34.3%
26 | CC1=NOC(=O)/C1=C\c1ccccc1 | 16.8%
27 | Cc1nc2cc(S(=O)(=O)C(F)(F)F)ccc2s1 | -1.26%
28 | CCSc1ncnc2c(C#N)c3n(c12)CCCCC3 | 32.7%
29 | CCOc1ccc(C(C)C)cc1S(=O)(=O)n1nc(C)cc1C | 36.9%
30 | CCNC(=O)c1cnn(-c2ccccc2)c1-c1ccccc1 | 0.114%
31 | COc1ccc2c(c1)cc1n2CCN=C1NN | 45.5%
32 | C=C(C)C(=O)O[C@H]1C/C(C)=C\C(=O)/C=C(\C)[C@H](O)[C@@H]2OC(=O)C(=C)[C@@H]21 | 4.97%
33 | NC(=S)c1ccc(C(N)=S)o1 | -0.65%
34 | COc1ccc(S(=O)(=O)N2CCOCC2)cc1NC(=O)CSc1cc(C)ccc1C | 7.5%
35 | N#Cc1cccc(CSc2ncnc(N)n2)c1 | 10.7%
36 | CC(C)=CCC/C(C)=C/C(=O)O | 8.44%
37 | CC(=O)Oc1ccc2c(c1)C(=O)c1ccccc1C2=O | 50.2% (active)
38 | CCN1/C(=C\c2ccc3ccccc3[n+]2CC)Sc2cc(C)ccc21 | 51.5% (active)
39 | O=C(COC(=O)C1CCCCC1)Nc1ccc([N+](=O)[O-])cc1 | 2.5%
40 | Cc1cc(Nc2ccc(Br)cc2)nc2ccccc12 | 55.5% (active)
41 | O=C(CNC(=O)C1COc2ccccc2O1)N/N=C/c1cc(Br)c(O)c(Br)c1 (centres undefined) | 12.1%
42 | CN(CC(=O)Nc1ccc(F)cc1)C(=O)c1ccc(-c2ccc(Cl)cc2)o1 | 36.9%
43 | COc1cc(OC)c(C(=S)N2CCCC2)cc1OC | 11.7%
44 | O=C1c2ccccc2C(=O)N1CCC(c1ccccc1)c1ccco1 (centres undefined) | 22.6%

Row | Compound | inhibition
45 | O=[N+]([O-])c1ccc(C=Nc2ccc(Cl)cc2Cl)s1 | 60.2% (active)
46 | COCCCNC(=O)C1CCN(c2ccc(N3CCOCC3)nn2)CC1 | 16.9%
47 | Cc1c(S(=O)(=O)NC(C)c2ccccc2)c(=O)n(C)c(=O)n1C (centres undefined) | 0.038%
48 | Cc1ccc(Nc2nc(-c3ccc(O)cc3O)cs2)nc1 | 65.9% (active)
49 | CCOC(=O)C1=C(C)N=c2s/c(=C\C(=O)OC)c(=O)n2C1c1ccc(OC)cc1 (centres undefined) | 52.3% (active)
50 | Cc1c(Br)ccc(NC(=O)COc2ccccc2C(N)=O)c1C | 3.99%
51 | CC(=O)Oc1ccc(N(C(C)=O)S(=O)(=O)c2ccc3ccccc3c2)cc1Br | 59.3% (active)
52 | CC(C)CC(=O)N1CCN(Cc2ccccc2Br)CC1 | 1.68%
53 | COc1cc(/C=N/NC(=O)CCc2n[nH]c(=O)[nH]c2=O)ccc1O | 5.73%
54 | O=c1c2ccccc2nc2n1C(CSCc1cccc(C(F)(F)F)c1)CS2 (centres undefined) | 14.7%
55 | Cc1[nH]n(C(N)=S)c(=O)c1N=Nc1ccc(Cl)cc1Cl | 67% (active)
56 | Cc1ccccc1N1C(=O)C(Oc2ccc(Cl)cc2)C1CNCC1CCCO1 (centres undefined) | 32.6%
57 | Nc1nonc1-n1nnc(C(=O)N/N=C/c2c[nH]c3ccccc23)c1-c1ccccc1 | 14.8%
58 | Cc1nn(CC(=O)Nc2nc3ccccc3s2)c(C)c1[N+](=O)[O-] | 69.8% (active)
59 | COc1ccc(/C=C2/C(=O)OCc3cc(OC)c(OC)cc32)c(OC)c1 | 23.4%
60 | O=C(NCC(O)c1ccc([N+](=O)[O-])cc1)C1CCCCC1 (centres undefined) | -0.943%
61 | O=C1OC(c2ccc(Cl)cc2)=N/C1=C\c1cccnc1 | 40.9%
62 | O=C(NC1CCCCC1)c1ccc(-c2ccc(Cl)cc2)o1 | 45.4%
63 | Nc1nc2n(n1)C(c1ccco1)CC(c1ccc(Cl)c(Cl)c1)N2 (centres undefined) | 20.6%
64 | O=C(c1cc(-c2ccc(O)cc2)on1)N1CCCc2ccccc21 | 54.2% (active)
